Unmarked numbers belong to inactive results. The source made the active and inactive calls. Unless noted, no stated cut-off is given here; in the data, active means inhibition above about 36%; inactive means the rest.
What was measured:
[1] = test system: transactivating tegument protein VP16 (Human herpesvirus 1); test: VP16 transactivation reporter inhibitors, counter-screen for SRC2 inhibitor project, cell-based, luminescence, single concentration (AID 652007); details: cell-based VP16 transactivation luciferase reporter, at 8.9 µM, hits give high values
[2] = biological target: Nuclear receptor coactivator 2 (Homo sapiens) (UniProt Q15596); test: SRC2 coactivator transcriptional activity inhibitors, confirmation, cell-based, luminescence, HEK293, triplicate (AID 652008;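 active means mean inhibition above 46.5%, the solvent-only control mean plus 3 SD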;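 further: 0% = DMSO-treated cells and 100% = Gossypol at 36 µM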); details: HEK293 GAL4-SRC2 luciferase reporter, at 8.9 µM, hits give high values
Chain of Nuclear receptor coactivator 2 (Homo sapiens) (Q15596 whole entry, looked up, the tested form may be a part): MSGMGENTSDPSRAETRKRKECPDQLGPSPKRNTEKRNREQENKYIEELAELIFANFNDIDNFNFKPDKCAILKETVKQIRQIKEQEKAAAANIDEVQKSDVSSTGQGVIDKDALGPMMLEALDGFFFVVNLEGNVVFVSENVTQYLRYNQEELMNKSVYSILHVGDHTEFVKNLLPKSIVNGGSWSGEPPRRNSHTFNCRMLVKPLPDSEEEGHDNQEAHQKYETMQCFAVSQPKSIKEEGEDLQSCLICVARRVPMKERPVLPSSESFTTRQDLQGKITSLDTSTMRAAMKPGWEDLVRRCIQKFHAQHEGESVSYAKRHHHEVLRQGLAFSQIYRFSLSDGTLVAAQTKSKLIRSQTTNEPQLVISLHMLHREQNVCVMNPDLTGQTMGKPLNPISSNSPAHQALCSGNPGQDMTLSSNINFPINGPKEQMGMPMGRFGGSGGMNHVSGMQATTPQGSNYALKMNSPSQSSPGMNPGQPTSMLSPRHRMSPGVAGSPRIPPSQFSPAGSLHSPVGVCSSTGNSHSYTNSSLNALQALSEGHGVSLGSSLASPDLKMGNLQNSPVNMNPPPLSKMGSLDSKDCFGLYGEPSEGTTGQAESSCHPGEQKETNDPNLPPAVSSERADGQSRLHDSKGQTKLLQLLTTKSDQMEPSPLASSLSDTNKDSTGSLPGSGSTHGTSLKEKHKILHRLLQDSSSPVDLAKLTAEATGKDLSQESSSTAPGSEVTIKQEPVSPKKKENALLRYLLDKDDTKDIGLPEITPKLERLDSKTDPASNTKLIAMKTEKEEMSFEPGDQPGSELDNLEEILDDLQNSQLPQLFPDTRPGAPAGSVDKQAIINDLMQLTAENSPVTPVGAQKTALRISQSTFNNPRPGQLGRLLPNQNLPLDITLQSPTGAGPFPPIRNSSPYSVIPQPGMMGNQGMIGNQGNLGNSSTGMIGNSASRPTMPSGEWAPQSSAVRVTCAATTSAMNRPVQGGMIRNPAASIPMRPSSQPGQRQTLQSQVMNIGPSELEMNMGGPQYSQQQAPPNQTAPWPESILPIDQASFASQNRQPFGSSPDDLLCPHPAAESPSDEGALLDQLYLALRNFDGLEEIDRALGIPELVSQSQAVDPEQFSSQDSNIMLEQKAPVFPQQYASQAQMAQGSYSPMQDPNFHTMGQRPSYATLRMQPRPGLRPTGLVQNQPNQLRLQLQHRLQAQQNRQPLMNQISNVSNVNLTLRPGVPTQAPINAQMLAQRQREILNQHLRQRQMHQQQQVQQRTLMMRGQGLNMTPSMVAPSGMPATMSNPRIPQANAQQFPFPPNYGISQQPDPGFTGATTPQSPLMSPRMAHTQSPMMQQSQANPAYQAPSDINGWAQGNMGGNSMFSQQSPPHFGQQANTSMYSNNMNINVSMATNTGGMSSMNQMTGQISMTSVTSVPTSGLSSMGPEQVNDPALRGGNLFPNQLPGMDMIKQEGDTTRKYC

Row | SMILES | inhibition [1] | inhibition [2]
1 | CCOC(=O)CCC(=O)c1c(C)oc2ccc(OC)cc12 | 6.24% | -15%
2 | Cc1ccc(C(=O)O/N=C(\N)c2ccccn2)cc1C | -29.9% | -24.9%
3 | Cc1c(C=O)n(C)n(-c2ccccc2)c1=O | -14.4% | 2.35%
4 | CN1/C(=C\C=C2/SC(=S)NC2=O)C(C)(C)c2ccccc21 | 8.01% | 15.6%
5 | O=C(CCl)N(Cc1cc(=O)[nH]c2ccccc12)c1ccccc1 | 38.6% (active) | 50.5% (active)
6 | Cc1c(CCC(=O)O)c(=O)oc2cc3oc4c(c3cc12)CCCC4 | 49.3% (active) | 69.2% (active)
7 | CCOc1ccc(-c2nc(CSCC(=O)N3CCN(c4cccc(OC)c4)CC3)c(C)o2)cc1 | 23.2% | 49.8% (active)
8 | CC(C)(C)c1ccc(-c2noc(CCC(=O)NCc3ccco3)n2)cc1 | 40.9% (active) | 59.5% (active)
9 | O=S(=O)(c1ccc(NC(=S)NCc2ccco2)cc1)N1CCCCC1 | -14.6% | 4.68%
10 | CC(OC(=O)C1CCCCC1)C(=O)Nc1cccc([N+](=O)[O-])c1 (stereo not drawn) | -0.78% | 9.77%
11 | NC(=S)N1OC[C@@H]2COc3ccc4ccccc4c3[C@@H]21 | 2.09% | 48.6% (active)
12 | O=C(c1cccc2c1-c1ccccc1/C2=N/O)N1CCCCC1 | 0.22% | 30%
13 | Cc1nc(-c2ccc(NC(=O)c3ccco3)cc2)cs1 | 18.9% | 60.4% (active)
14 | O=S(=O)(c1ccc(NC(=S)NCc2ccncc2)cc1)N1CCCCC1 | 15.6% | 0.63%
15 | Cc1c(CCC(=O)N[C@@H](C)C(=O)O)c(=O)oc2c(C)c3oc4c(c3cc12)CCCC4 | 25% | 27.4%
16 | N#Cc1c(N)nc2c(c1N)CC(C(F)(F)F)O2 (stereo not drawn) | -1.62% | 12%
17 | CCOC(=O)C1(Cc2ccc(Cl)cc2)CCN(C(C)Cc2ccc(O)c(OC)c2)CC1 (stereo not drawn) | 15.9% | 30.1%

Row | SMILES | inhibition [1] | inhibition [2]
18 | CC(C(=O)NC(C)(C)C)N(C(=O)CS(=O)CC(=O)Nc1ccc(F)cc1)c1ccccc1F (stereo not drawn) | 2.18% | -14.3%
19 | N/C(=N\OC(=O)c1ccc2ccccc2c1)c1ccccn1 | -38.3% | -34.3%
20 | CC(=O)c1ccc(OC2(C)CCN(Cc3ccc(OC(F)(F)F)cc3)C2)cc1 (stereo not drawn) | -12.4% | -13.5%
21 | CCN(CC(=O)Nc1cc(Cl)ccc1C)C(=O)C1CCN(c2ncnc3sc(C)c(C)c23)CC1 | 8.26% | 20.7%
22 | COc1ccc(NC(=O)NCc2ccccc2F)cc1OC | -0.66% | -17.2%
23 | CC1CC(C)(C)Nc2ccc(OC(=O)c3ccco3)cc21 (stereo not drawn) | -46.6% | 46.8% (active)
24 | O=C(c1ccco1)N1CCN(C(=O)N2c3ccccc3Sc3ccccc32)CC1 | 6.34% | 14.1%
25 | COc1cccc(C(=O)c2sc(NC(C)C)nc2N)c1 | 6.6% | 57.2% (active)
26 | C[C@@H]1C(c2ccc(F)cc2)=NN(c2ccccc2)[C@H]1C(=O)N1CCOC1=O | -11.2% | -21.5%
27 | COc1ccc(OC)c(NC(=O)C(C)OC(=O)c2cc3ccccc3[nH]2)c1 (stereo not drawn) | -2.68% | 17.6%
28 | CCOC(=O)Cc1ccc(NC(=O)c2ccc(C(C)(C)C)cc2)cc1 | -47.1% | 63.9% (active)
29 | O=C(Nc1ncn[nH]1)c1ccc(Cl)c(S(=O)(=O)Nc2ccc(Cl)cc2)c1 | -5.84% | 5.69%
30 | CC(=O)CCc1ccc(OCCCCN2CCC(Cc3ccccc3)CC2)cc1 | 13.2% | 0.94%
31 | COc1cc(/C=C/C(=O)Nc2ccc(OC)c(S(=O)(=O)N3CCOCC3)c2)ccc1OC(F)F | 11% | 63.1% (active)
32 | O=C(NCc1ccco1)/C(=C/c1cccc([N+](=O)[O-])c1)NC(=O)c1ccco1 | -6.26% | -17.7%
33 | COc1ccc(-c2csc3ncnc(NCCO)c23)cc1 | 3.39% | 47.1% (active)
34 | COC(=O)c1ccc(-c2nc3cc(N)ccc3o2)cc1 | -20.4% | 49.8% (active)

Reference: PubChem BioAssay
